Normalized growth data for four compounds are collected here from PubChem BioAssay AID1159580 (chemical genetic matrix, 2015).

The test can be described thus: chemical genetic growth profiling, strain panel (AID 1159580).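 Further: tested at 20 µM; growth read once vehicle control cultures reached saturation at 30 °C; 1 = growth at the plate median or of vehicle wells.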 The note with it: S. cerevisiae deletion strains, growth OD.
The mark [1] stands for this setting: locus YAL013W, strain DEP1, stronger effect = lower value.
The mark [2] stands for this setting: locus YAL040C, strain CLN3, stronger effect = lower value.
The mark [3] stands for this setting: locus YDR363W, strain ESC2, stronger effect = lower value.
Setting [4] is: locus YER002W, strain NOP16, stronger effect = lower value.
Where [5] appears, read: locus YJR075W, strain HOC1, stronger effect = lower value.
[6] abbreviates: locus YNL153C, strain GIM3, stronger effect = lower value.
Where [7] appears, read: locus YNL175C, strain NOP13, stronger effect = lower value.
The mark [8] stands for this setting: locus YNL197C, strain WHI3, stronger effect = lower value.
The mark [9] stands for this setting: locus YNL224C, strain SQS1, stronger effect = lower value.
Where [10] appears, read: locus YOR083W, strain WHI5 (second series), stronger effect = lower value.
Where [11] appears, read: locus YDR150W, strain NUM1, stronger effect = lower value.
The mark [12] stands for this setting: locus YGR078C, strain PAC10, stronger effect = lower value.
Setting [13] is: locus YMR263W, strain SAP30, stronger effect = lower value.
Setting [14] is: locus YNL322C, strain KRE1, stronger effect = lower value.
The mark [15] stands for this setting: locus YPL055C, strain LGE1, stronger effect = lower value.
Where [16] appears, read: locus YPL241C, strain CIN2, stronger effect = lower value.
[17] abbreviates: locus YCL061C, strain MRC1 (second series), stronger effect = lower value.
The mark [18] stands for this setting: locus YMR307W, strain GAS1, stronger effect = lower value.

Each structure is given as a SMILES string. In all, about 5,500 compounds went through this assay and about 2,000 (36%) were called active. Inconclusive results (about 18%) are left out. The list shows a part of the results. A number with no mark means an inactive call. No stated cut-off is given here; in the data, active means normalized growth mostly below about 0.91 (no sharp cut-off); inconclusive means no clear call, values can overlap the other calls; inactive means mostly above about 0.92.

For `CC(=O)OCC1=C(C(=O)O)N2C(=O)C(NC(=O)Cc3cccs3)C2SC1` (centres undefined), the normalized growth reads like this: under setting [1], 1.01; under setting [2], 0.993; under setting [3], 1; under setting [4], 1.03; under setting [5], 0.995; under setting [6], 1.03. Moreover, the normalized growth runs as follows: under setting [7], 1.01; under setting [8], 1.05; under setting [9], 1.03; under setting [10], 1.05.
Regarding `OC1(c2ccc(Cl)cc2)CSc2nc3cc(C(F)(F)F)ccc3n21` (centres undefined), the normalized growth under setting [1] was 1.03; the normalized growth (locus YBR229C, strain ROT2, stronger effect = lower value) is 1; the normalized growth (locus YDL101C, strain DUN1, stronger effect = lower value) is 0.995; the normalized growth under setting [11] was 1.01; the normalized growth (locus YEL061C, strain CIN8, stronger effect = lower value) is 1.02; the normalized growth under setting [12] was 1. The normalized growth is, setting by setting: (locus YHR030C, strain SLT2, stronger effect = lower value) 1.02; (locus YHR087W, strain rtc3, stronger effect = lower value) 1.03; (locus YJR043C, strain POL32, stronger effect = lower value) 1.01; under setting [5], 1; (locus YLR039C, strain RIC1, stronger effect = lower value) 1.09; (locus YLR058C, strain SHM2 (second series), stronger effect = lower value) 1.02. The normalized growth is, setting by setting: (locus YLR085C, strain ARP6, stronger effect = lower value) 1.11; (locus YLR262C, strain YPT6, stronger effect = lower value) 1.12; (locus YML094W, strain GIM5, stronger effect = lower value) 1.07; (locus YMR219W, strain ESC1, stronger effect = lower value) 1.01; under setting [13], 1.02; under setting [6], 0.991. In addition, the normalized growth (locus YNL298W, strain CLA4 (second series), stronger effect = lower value) was 1.1; the normalized growth under setting [14] was 1.02; the normalized growth (locus YNR030W, strain Alg12, stronger effect = lower value) is 1.09; the normalized growth (locus YOL006C, strain TOP1, stronger effect = lower value) was 1.08; the normalized growth under setting [15] is 0.998; the normalized growth under setting [16] is 1.04. For the setting “locus YPR135W, strain CTF4, stronger effect = lower value”, the normalized growth was 1.02.
Regarding `CN1CCN(c2nc3cc(C(F)(F)F)ccc3n3cccc23)CC1`, the normalized growth under setting [2] is 1; the normalized growth under setting [17] was 0.985; the normalized growth under setting [3] is 0.908; the normalized growth under setting [4] is 1.01; the normalized growth under setting [12] is 1.01; the normalized growth under setting [5] was 0.971. Also, the normalized growth was 1 under setting [13]; 0.867 (active) under setting [18]; 1.05 (locus YNL128W, strain TEP1, stronger effect = lower value); 0.88 under setting [6]; 1.06 under setting [8]; 1.03 under setting [9]. The normalized growth reads like this: under setting [14], 0.972; under setting [10], 0.919.
`CN1CCN(c2ccc3ccccc3n2)CC1`: the normalized growth by setting is: under setting [2], 1.04; under setting [17], 0.996; under setting [11], 1; under setting [3], 0.982; under setting [4], 1; under setting [12], 1.01. Moreover, the normalized growth by setting is: under setting [5], 0.982; under setting [18], 1; under setting [7], 1.02; under setting [8], 1; under setting [9], 1.01; under setting [14], 0.982. Further, the normalized growth was 1.03 under setting [10], 0.925 under setting [15] and 0.993 under setting [16].
